Many of the other results were omitted from the sample, so hits are more common in it than they were.
USP2a inh – blocks human ubiquitin-specific protease USP2a | AID 463254 | O75604 | actives 0.01% (n = 330,000) | Potency, µM (titrated, usually from 38.3 µM), inactives show at the top dose activity change, negative = inhibition, hits mostly inhibitors | USP2 core, Ub-CHOP2 coupled fluorogenic reporter, 485/531;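 note: plate controls were DMSO wells for no effect and full inhibition by NEM control for full effect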
Target sequence (O75604 whole entry, looked up): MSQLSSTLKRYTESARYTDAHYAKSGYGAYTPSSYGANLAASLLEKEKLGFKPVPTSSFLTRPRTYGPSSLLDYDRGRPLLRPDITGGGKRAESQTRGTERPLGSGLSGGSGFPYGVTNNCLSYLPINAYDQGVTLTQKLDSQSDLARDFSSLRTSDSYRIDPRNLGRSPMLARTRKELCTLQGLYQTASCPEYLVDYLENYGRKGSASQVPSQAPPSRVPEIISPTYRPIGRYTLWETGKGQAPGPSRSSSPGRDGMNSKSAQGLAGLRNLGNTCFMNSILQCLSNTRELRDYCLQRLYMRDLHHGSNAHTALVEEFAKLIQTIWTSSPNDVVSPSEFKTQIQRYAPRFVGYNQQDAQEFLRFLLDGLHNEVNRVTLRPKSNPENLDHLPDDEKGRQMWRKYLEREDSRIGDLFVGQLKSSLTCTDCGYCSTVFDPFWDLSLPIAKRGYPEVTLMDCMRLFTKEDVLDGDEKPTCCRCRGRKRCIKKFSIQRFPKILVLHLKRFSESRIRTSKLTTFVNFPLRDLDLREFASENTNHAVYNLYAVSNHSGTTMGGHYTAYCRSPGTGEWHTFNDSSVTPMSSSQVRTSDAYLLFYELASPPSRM
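Deubiquitinase activity read as fluorescence (485/531 nm) after Ub-CHOP2 cleavage activates the enterokinase reporter on its substrate; USP2 core 10nM, Ub-CHOP2 and substrate 25nM each, 30min compound preincubation then 60min RT; data normalized to NEM, curves fitted.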
Eya2 inh – Eya2 (human) phosphatase inhibition. actives 0.006% (n = 330,000). recombinant Eya2, OMFP fluorescence dephosphorylation (OMFP is methylfluorescein phosphate). O00167. AID 488837. Potency, µM (highest dose often 76.9 µM), for inactives: at the top dose activity, negative = inhibition, actives largely listed as inhibitors; note: % is set by controls: 0 for no effect and ±100 for the full control effect
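Eya2 protein (added as 0.2 uM solution) was preincubated with compound for 10 min at ambient temperature in 50 mM HEPES pH 7.5, 50 mM NaCl, 5 uM MgCl2, 0.05% BSA, 1 mM DTT. OMFP (added at 50 uM) then reacted 10 min; fluorescence read at 485/525 nm.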
ClpP mod – qHTS Assay for Activators of ClpP. ATP-dependent Clp protease proteolytic subunit (Bacillus subtilis (strain 168)), P80244. purified B. subtilis ClpP, FRET peptide cleavage, 20 min. Potency, µM (highest dose often 57.5 µM), without a hit: top-dose activity change, negative = active. actives 1.9% (n = 340,000). AID 651965, 2013; active = well fitted falling curve with a large enough effect; inconclusive = small, poorly fitted or top-dose-only effect; inactive = no such curve, though single readings can be large or run the other way; note: the source files actives as falling curves though it sought activators and does not explain the sign; nearly all actives have a fitted effect of over 65% in size
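Buffer: 100 mM Tris/HCl pH8, 100 mM KCl, 0.05% low protease BSA, 2.5% glycerol, 0.01% Tween-20. ClpP 10 microg/mL final; 20 min RT; delta FRET normalized to ADEP and DMSO controls.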
GALK inh – blocks human galactokinase activity; P51570; Purified GALK, Kinase-Glo residual ATP luminescence; Potency, µM (titrated, usually from 57.5 µM), for the others: at the highest dose activity change, negative = inhibition, usual class: inhibitors; actives 0.007% (n = 270,000); note: % is set by controls: 0 for no effect and ±100 for the full control effect
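Galactose (100 uM) and ATP (35 uM) were turned over by 5 nM GALK for 1 h at RT. Kinase-Glo Plus then converted the remaining ATP into a luminescent signal.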
* = called active by the depositor; ? = inconclusive; . = not tested or not shown. Unless noted, calls come from the whole dose curve; as a rule, active = well fitted inhibition curve with a large enough effect; inconclusive = small, poorly fitted or top-dose-only effect, or effect the other way; inactive = flat fitted curve, though single readings scatter. Potency is the fitted concentration of half-maximal effect.

SMILES | USP2a inh | Eya2 inh | ClpP mod | GALK inh
CC1=C(C)C(OCCBr)N(c2cc(O)c(Cl)cc2F)C1=O (stereo not given) | 3% | 1% | . | 5%
COCc1cc(C)n(CC(=O)Nc2ccc(Cl)cc2Cl)c(=O)c1C#N | 2% | 6% | 25µM* | 0%
CC(C)CNC(=O)COC(=O)c1cc(Cl)cc(Cl)c1N | 5% | -17% | 16µM* | 1%
O=C(CC(NS(=O)(=O)c1ccc(Cl)cc1)c1ccco1)NCc1ccco1 (stereo not given) | 1% | 6% | 25µM* | -1%
Cc1ccc(CNc2oc(-c3ccc(COc4ccc(C)cc4)o3)nc2C#N)cc1 | . | . | 25µM* | .
N#Cc1cccc(NC(=O)c2cc(C3CCCCN3C(=O)c3ccccn3)on2)c1 (stereo not given) | . | . | -1% | .
Oc1ccc2ccccc2c1CN1CCN(C/C=C/c2ccccc2)CC1 | -2% | 1% | . | 0%
CC(C)CN(C(=O)CCC(=O)OCC(=O)N(C)c1ccccc1)c1c(N)n(CC(C)C)c(=O)[nH]c1=O | 0% | 2% | 28µM* | .
COc1ccc(NC(=O)CCS(=O)(=O)c2cccc3nonc23)cc1Cl | -1% | -14% | 0% | -3%
COc1ccccc1-c1nnc(N)s1 | 1% | 9% | . | 11%
COc1ccccc1N1CCN(C(c2ccc(F)cc2)c2nnnn2C(C)C)CC1 (stereo not given) | 1% | -1% | 18µM* | 0%
Cc1csc2nc(=O)c3ccccc3n12 | 4% | -12% | 11µM* | 0%
COc1cccc(-c2ncc3ccccn23)c1 | 7% | 5% | ? | -2%
Cc1c(C)n(Cc2ccc(F)cc2)c2ccc(C(=O)Nc3ccc(Cl)cc3)cc12 | . | . | 32µM* | .
O=C(C[n+]1cc2ccccc2c2ccccc21)c1ccccc1 | 1% | 8% | 25µM* | -4%
O=C1c2cccc3cccc(c23)C(=O)N1CC1CCN(CC(O)COCc2ccc3c(c2)OCO3)CC1 (stereo not given) | 2% | -5% | 28µM* | 1%
Cn1cc(S(=O)(=O)c2ccc(Cl)cc2)c(=O)c2cc(F)c(N3CCCCCC3)cc21 | . | . | -17% | .
COC(=O)c1cc(S(=O)(=O)N2CCOCC2)c(Cl)cc1N1CCOCC1 | -1% | 6% | -1% | -3%
CCn1c(C(C)NS(=O)(=O)c2ccc(Cl)cc2)n[nH]c1=S (stereo not given) | 0% | 5% | -4% | 6%
COc1ccc(C(=O)Nc2cccc3c2CCCC3)cc1 | -1% | -9% | -8% | 3%
O=C(CCC(=O)Nc1ccccc1Cl)NNC(=O)COc1ccc([N+](=O)[O-])cc1 | -3% | 3% | -1% | .
NC(=O)C1CCN(C(c2ccccc2)c2nnnn2C2CCCC2)CC1 (stereo not given) | 2% | -8% | -3% | 0%
Clc1cccc(-c2nc3nc4ccccc4nc3n2Cc2ccccc2)c1 | -5% | 6% | ? | 3%
Cc1nn(C(C)(C)C)c(OC(=O)c2ccc3c(c2)OCO3)c1Sc1ccccc1 | -8% | -15% | 32µM* | 0%
O=c1oc(-c2cccs2)nc2ccc(Br)cc12 | -1% | -25% | 28µM* | -3%
SMILES | USP2a inh | Eya2 inh | ClpP mod | GALK inh
Cc1nc(-c2coc3c(CN(C)C)c(O)ccc3c2=O)cs1 | 6% | -2% | 32µM* | 3%
CCS(=O)(=O)N1CCN=C1SC(C)c1ccccc1 (stereo not given) | -2% | -4% | 1% | -5%
Cc1cc(N2CCN(C)CC2)nc2ccc(NC(=O)Nc3ccc(Cl)cc3)cc12 | . | . | 4% | .
O=S(c1ccccc1)C(c1ccccc1)c1ccccc1 (stereo not given) | . | . | 16µM* | .
Cc1cccc(OCCSc2nc(-c3cccs3)nc3cc(=O)[nH]n23)c1 | . | . | 1% | .
Cc1ccc(-c2cc3c(n2-c2ccc(F)cc2)CC(C)(C)CC3=O)cc1 | . | . | -12% | .
CCc1ccc(-c2cc(C(=O)N/N=C/c3ccccn3)[nH]n2)cc1 | -7% | -10% | . | -1%
COc1ccc(C2C(C#N)=C(N)Oc3cc(C)n(Cc4ccncc4)c(=O)c32)cc1 (stereo not given) | 2% | 9% | -5% | 2%
N=c1c(C(=O)NCc2ccco2)cc2c(=O)n3ccccc3nc2n1Cc1ccccc1 | -1% | 3% | 18µM* | -2%
CN(Cc1ccccc1)S(=O)(=O)c1ccc(Cl)nc1 | 1% | -4% | -5% | -2%
COc1ccc(-c2cc(-c3ccccc3)nc(SCC(=O)Nc3nccs3)c2C#N)cc1 | 5% | -21% | 28µM* | 2%
O=c1c2c(nc3c(-c4ccccc4)c[nH]n13)CCC2 | -11% | 3% | 25µM* | -1%
CNC(=S)NNC(=O)Cc1ccc(OC)cc1 | 1% | 2% | 28µM* | -2%
COc1ccc2nc(-c3ccccc3)cc(C(=O)OCC(=O)NC3CC3)c2c1 | 2% | 1% | 10µM* | .
Cc1ccccc1-c1coc2cc(O)ccc2c1=O | 9% | 6% | 28µM* | 0%
Cc1cccc(C(=O)Nc2ccccc2OCc2cc(=O)n3cc(C)ccc3n2)c1 | . | . | -3% | .
C=CCNC(=O)N1CCCC(N2CCN(c3ccccc3OC)CC2)C1 (stereo not given) | -1% | 5% | 16µM* | -3%
O=C(CCN1C(=O)/C(=C/c2ccccc2)SC1=S)N[C@@H](CO)Cc1ccccc1 | -2% | -18% | -1% | -2%
COc1ccc(N2CCN(C(=O)c3cn(C)c(=O)c4c3c3ccccc3n4C)CC2)cc1 | -7% | 13% | -23% | -1%
CC1=C(C(=O)N2CCCCCC2)CC(CC(=O)NCc2cccs2)C(=O)N1CCC1=CCCCC1 (stereo not given) | . | . | 0% | .
Cc1cc(C)c(S(=O)(=O)Nc2cccc(-c3cn4ccccc4n3)c2)c(C)c1 | . | . | 28µM* | .
CCN1CCc2c(OCC(=O)N3N=C(c4cccs4)CC3c3ccc(F)cc3)cccc2C1=O (stereo not given) | 1% | -11% | 7.9µM* | 0%
CCOc1ccc(CC(=O)N/N=C/c2cccnc2)cc1 | 9% | -22% | 16µM* | 0%
COc1ccc(CNC(=O)c2cnc3sc(N4CCCC4)nn3c2=O)c(OC)c1 | . | . | -8% | .
O=C(O)CCS(=O)(=O)c1nc(-c2cccs2)cc(C(F)(F)F)n1 | 0% | -17% | 14µM* | -5%
C=CCNC(=S)Nc1ccc2nsnc2c1 | 4% | 0% | 28µM* | 1%
O=C1N=NC(=O)N1c1ccccc1 | 3% | 6% | 1% | .
COC(CNC(=O)c1ccc2nc3ccccc3c(=O)n2c1)OC | -1% | 7% | . | .
O=P(CCO)(c1ccccc1)c1ccccc1 | 0% | 1% | . | 1%
CCc1ccc(C(=O)NC(C(=O)NCC2CCCO2)C(C)C)cc1 (stereo not given) | 1% | -2% | . | 2%

High-throughput results from PubChem.
